An excerpt weighted towards active compounds, which were near 11% of everything screened.
ALOX12 inhib = inhibitors of human 12-lipoxygenase (ALOX12) | P18054 | purified 12-hLO, xylenol orange hydroperoxide absorbance | Potency, µM (series often up to 57.1 µM), for the others: at the highest dose activity change, negative = inhibition, most hits filed as inhibitors | 150,000 compounds, 0.12% hits | AID 1452; active = well fitted curve in the direction sought with a large enough effect; inconclusive = small, poorly fitted or top-dose-only effect, or another doubt; inactive = no such curve, though single readings can be large; an effect the other way counts as inactive or inconclusive; also: potency is read from the fitted curve at half-maximal effect; nearly all actives have a fitted effect of over 55% in size
Target sequence (P18054 whole entry, looked up): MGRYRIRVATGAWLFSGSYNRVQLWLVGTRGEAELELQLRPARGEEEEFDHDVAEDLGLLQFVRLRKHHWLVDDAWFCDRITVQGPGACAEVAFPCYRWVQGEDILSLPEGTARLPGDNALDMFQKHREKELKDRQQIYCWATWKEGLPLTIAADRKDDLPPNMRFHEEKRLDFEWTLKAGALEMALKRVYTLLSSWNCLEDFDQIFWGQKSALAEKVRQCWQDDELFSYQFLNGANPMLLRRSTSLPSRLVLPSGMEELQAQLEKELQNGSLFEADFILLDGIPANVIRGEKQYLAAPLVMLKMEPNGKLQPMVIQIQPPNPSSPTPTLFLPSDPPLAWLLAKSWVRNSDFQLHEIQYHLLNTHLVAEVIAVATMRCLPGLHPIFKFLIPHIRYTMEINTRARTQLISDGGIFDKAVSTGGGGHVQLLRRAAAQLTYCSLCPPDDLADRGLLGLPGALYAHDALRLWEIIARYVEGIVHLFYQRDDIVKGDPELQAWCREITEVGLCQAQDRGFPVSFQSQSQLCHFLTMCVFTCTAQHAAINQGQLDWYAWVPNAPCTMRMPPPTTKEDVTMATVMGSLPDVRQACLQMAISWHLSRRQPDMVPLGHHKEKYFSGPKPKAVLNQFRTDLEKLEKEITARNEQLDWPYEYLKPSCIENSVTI
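Purified human 12hLO (150 nM final) was preincubated with compounds for 15 min at room temperature in 25 mM Hepes pH 7.0, 0.01% Triton X-100, then reacted with 40 uM arachidonic acid for 30 min. Hydroperoxide was detected with ferrous iron/xylenol orange.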
IMPase Li inh = membrane-permeable IMPase blocker, potentiated with lithium. CHO-M1 cells, IP1 TR-FRET (IP-One), carbachol + lithium. Potency, µM (doses to about 59.4 µM), for inactives: top-dose activity, negative = IMPase inhibition, usual class: inhibitors. 210,000 compounds, 0.35% hits; active = well fitted curve in the direction sought with a large enough effect; inconclusive = small, poorly fitted or top-dose-only effect, or another doubt; inactive = no such curve, though single readings can be large; an effect the other way counts as inactive or inconclusive;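 also: IP1 builds up when IMPase is blocked and the TR-FRET signal falls; potency is read from the fitted curve at half-maximal effect; plate controls were basal vehicle for no effect and high inhibitor control for full effect; nearly all actives have a fitted effect of over 50% in size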
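CHO cells stably expressing M1 receptor (2000/well) were cultured 16–30 h, then exposed to compounds with a small lithium addition for 30 min at 37C. IP1 was measured by TR-FRET competition; AC50 from Hill fits.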
PNC assembly inh = blocks assembly of the perinucleolar compartment; activity change (PNC), negative = inhibition, % at 10 µM; PC3M PTB-GFP, PNC prevalence imaging, 16 h; stronger effect = lower value; 140,000 compounds, 3.1% hits;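 active = readout at or below -70, meaning at least 70% loss of cells showing the perinucleolar compartment, a nuclear body marking cancer cells; inconclusive = readout between -30 and a set limit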;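 also: plate controls were DMSO wells for no effect and camptothecin positive control wells for full effect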
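Read-out is percentage of cells bearing a perinucleolar compartment, from automated 20x imaging of fixed, Hoechst-stained PC3M PTB-GFP cells. Cells were seeded 4 h, then exposed 16 h to compound (23 nl of library stock) in duplicate plates.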
IMPase cell inh = IMPase inhibition in cells; P97697; CHO-M1 cells, IP1 accumulation, HTRF TR-FRET ratio; inhibition (IP1 accumulation), % at 46.1 µM; 120,000 tested, under 10 active; active = well fitted curve in the direction sought with a large enough effect in the signal ratio, not every such curve was filed as active; inconclusive = small, poorly fitted or top-dose-only effect, or a change in a side signal; inactive = no such curve, though single readings can be large or run the other way; the % refers to the signal ratio;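 also: cells stimulated with carbachol in lithium chloride buffer; plate controls were DMSO basal wells for no effect and reference inhibitor wells for full effect; higher means more IMPase inhibition seen as more IP1 and lower FRET ratio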
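Elevated IP1 in lysates lowers TR-FRET signal (665/620 ratio and 620 channel reported). Cells were CHO-M1, given carbachol (50 uM as added) plus 50mM LiCl, pH 7.4, 30 min, 37C; compounds titrated up to 46 uM; AC50 by Hill equation.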
ALDH1A1 inh = blocks purified human ALDH1A1 activity; Purified ALDH1A1, NADH fluorescence, propionaldehyde substrate; Potency, µM (titrated, usually from 75.3 µM), inactives show at the highest dose activity, negative = inhibition, most hits filed as inhibitors; P00352; 220,000 compounds, 7.3% hits;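 also: potency is read from the fitted curve at half-maximal effect; plate controls were no enzyme wells and a reference inhibitor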
HPGD inh = inhibitors of human 15-hydroxyprostaglandin dehydrogenase (HPGD); 150,000 compounds, 4.3% hits; Potency, µM, inactives show top-dose activity change, negative = inhibition, most hits filed as inhibitors; P15428; purified HPGD, NADH fluorescence kinetic, PGE2 substrate; also: potency is read from the fitted curve at half-maximal effect
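20 nM HPGD preincubated 15 min at room temperature with compound in 50 mM Tris-HCl pH 8, 0.01% Tween 20. Started with 1 mM NAD+ and 30 uM prostaglandin E2; NADH fluorescence (360/450 nm) read 5 times over 30-s intervals, last minus first.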
* hit, by the source's call; ? = inconclusive; nt = not tested or not shown; [ ] = remark or other dose. Unless noted, calls follow the shape of the dose curve; as a rule, active = well fitted inhibition curve with a large enough effect (not every such curve was filed as active); inconclusive = small, poorly fitted or top-dose-only effect, or another doubt; inactive = no such curve, though single readings can be large or run the other way. Unless noted, % is scaled to controls: 0 for no effect and ±100 for the full control effect.

SMILES	ALOX12 inhib	IMPase Li inh	PNC assembly inh	IMPase cell inh	ALDH1A1 inh	HPGD inh
CCN(CC)CCCCn1c(-c2ccccc2)nc2c(N(CCOC)CCOC)nc(C)nc21	-2.1%	16.9%	nt	nt	?	?
CCCC1(CCC)NC(=O)N(CC(=O)N2CCN(C(=O)c3ccco3)CC2)C1=O	-4.0%	21.6%[38.3 µM]	-11.0	-4.4	5.0%	-6.4%
N#CCc1c(C#N)c(N)nc(N2CCN(C=O)CC2)c1C#N	nt	3.1%	nt	nt	7.08µM*	nt
O=C(Cc1ccccc1)N1CCCC(c2nc(-c3ccc(S(=O)(=O)N4CCCC4)cc3)no2)C1 (stereo unspecified)	-2.7%	19.7%[38.3 µM]	33.8	5.2	?	-3.9%
CC(=O)Nc1nc(C)c(CCCOc2ccc([N+](=O)[O-])cc2)c(=O)[nH]1	nt	nt	nt	nt	-0.2%	nt
Clc1ccc(Cc2nnc(-c3ccccc3Br)o2)cc1	-3.9%	1.5%	51.6	nt	9.8%	20µM*
CC(=O)c1cccc(-n2nnnc2SCC(=O)Nc2ccccc2N2CCCCC2)c1	-2.6%	35.4%[38.3 µM]	-105.7*	2.7	1.8%	-14.1%
Nc1ncnc2nn([C@H]3O[C@@H](CO)[C@@H](O)[C@H]3O)nc12	-1.6%[11.4 µM]	6.7%	nt	nt	3.3%[13.5 µM]	-13.2%
CC(CCC(=O)O)C1CCC2C3CC[C@H]4CC(O)CC[C@@]4(C)C3CC[C@@]12C (stereo partly specified)	-7.7%	6.1%	nt	nt	3.0%	3.8%
Cc1nc(SCCC(=O)O)c2ccccc2n1	-1.7%	12.6µM*	6.9	?	12.3%	-10.4%
OCC(O)C(O)C(O)C(O)CO (stereo unspecified)	1.8%[0.00818 µM]	3.3%	nt	nt	13.6%	-9.9%
CC(C)CNC(=O)CC(=O)N/N=C/c1ccc(Br)cc1	1.0%	7.0%[38.3 µM]	28.2	11.4	0.891µM*	15.8µM*
Cn1c(C(=O)NCC2CCCO2)cc2c(=O)n3ccccc3nc21 (stereo unspecified)	2.3%	8.91µM*	-11.3	-5.4	?	?
COc1cc(/C=C2\SC(c3ccc(C)cc3)=NC2=O)cc(OC)c1O	-26.6%	48.9%	?	45.1	?	22.4µM*
O=C(c1ccc(Cl)cc1)c1nnc(-c2ccncc2)o1	-1.1%	10µM*	-82.1*	-2.6	5.6%	-24.2%
Cc1ccc(NC(=O)c2ccc(-n3cccn3)c([N+](=O)[O-])c2)cc1	-1.9%	16.1%[38.3 µM]	?	3.1	?	-18.2%
Cc1[nH]c(=S)sc1Cc1ccc(F)cc1	-3.9%	-2.3%	40.2	nt	?	15.8µM*
CCN(c1cccc(C)c1)S(=O)(=O)c1ccc2c(c1)CCN2C(C)=O	-5.1%	-7.0%[38.3 µM]	28.8	9.1	8.4%	-12.7%
O=C(Nc1sc2c(c1C(=O)Nc1ccccc1Cl)CCCC2)c1ccccc1F	nt	nt	nt	34.3	nt	nt
O=c1[nH]c(CCC2CCCC2)nc2ccccc12	1.1%	7.6%	51.3	nt	-1.0%	1.8%
COc1cccc(CNc2ccc(N3CCCCC3)cc2)c1OC	-21.8%	59.9%[38.3 µM]	-13.8	4.1	3.98µM*	-13.5%
O=C(c1cccc(-c2nnc(-c3ccccc3)o2)c1)N1CCCCC1	2.5%	-4.5%[38.3 µM]	?	2.7	?	7.94µM*
COCCNC(=S)N(c1ccccc1)C(C)C	nt	4.5%	nt	nt	?	nt
CCN(CC)c1ccc(/C=C(/C#N)C(=O)NCc2ccccc2)o1	-10.9%	51.3%	-90.2*	nt	2.82µM*	15.8µM*
Cc1ccc(C(=O)COC(=O)CCC(=O)Nc2ccc(Oc3cc(C)ccc3C(C)C)cc2)cc1	nt	nt	nt	1.8	nt	nt
S=C(NCC1CCCO1)Nc1ccc(Cl)cc1 (stereo unspecified)	-4.0%	-2.8%	27.4	nt	-14.5%	-26.4%
O=C(COC(=O)/C=C/c1cccc(Br)c1)NCCC1=CCCCC1	-2.1%	3.2%	48.8	nt	-2.2%	-16.4%
CCOC(=O)Nc1ccc2c(CN3C(=O)NC4(CCCC4)C3=O)cc(=O)oc2c1	0.7%	-0.8%	-100.0*	-14.9	?	?

Screens as filed in PubChem BioAssay.
